PubChem BioAssay (NCATS)
“And” between values parts separate entries of the source, which are not always exact repeats. Identical values can stand only once. Inconclusive results are not listed. The source made the active and inactive calls. Unless noted, calls follow the shape of the dose curve; as a rule, active = well fitted curve in the direction sought with a large enough effect; inconclusive = small, poorly fitted or top-dose-only effect, or another doubt; inactive = no such curve, though single readings can be large; an effect the other way counts as inactive or inconclusive.

Tests used:
[1] = AP1 Signaling Pathway (AID 357; active = well fitted curve in either direction with a large enough effect, not every such curve was filed as active;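 also: ME-180 reporter cells stimulated with EGF at its EC50 level; % is scaled to controls: 0 for no effect and ±100 for the full control effect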); details: ME-180 AP-1-bla reporter, EGF-induced, beta-lactamase ratio, 5 h
How it was run: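 A ratiometric CCF4 readout (405 nm excitation; 460 and 530 nm emission) quantified AP-1-driven beta-lactamase in ME-180 cells after 5 h with compound and EC50 EGF; AC50 values were derived for activators and inhibitors.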

[2] = target: Cytochrome P450 1A2 (Homo sapiens) (UniProt P05177); test: p450-cyp1a2 (AID 410; calls by dose curve;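 also: -100% = full effect of reference inhibitor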)
How it was run: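 Inhibition was calculated relative to 57 uM furafylline (full inhibition). The reaction used human CYP1A2 at 20nM with Luciferin-ME at its Km, 100uM, driven by an NADPH-regenerating system for 60 min at room temperature.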

[3] = NFAT Signaling Pathway (AID 444; active = well fitted curve in either direction with a large enough effect, not every such curve was filed as active;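 also: carbachol stimulus at about its EC50 of 1 µM final; % is scaled to controls: 0 for no effect and ±100 for the full control effect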); details: Jurkat NFAT-bla M1, carbachol, beta-lactamase ratio, 5 h
How it was run: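 Jurkat cells with NFAT-driven β-lactamase reporter and co-expressed M1 receptor, stimulated with carbachol (final 1 uM, ~EC50), compound titration, 5 h at 37 °C. CCF4 loaded 1 h at RT; 460/530 nm ratio gave %activity and AC50.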

[4] = Stat Signaling Pathway (AID 446; active = well fitted curve in either direction with a large enough effect, not every such curve was filed as active;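 also: ME-180 cervical cancer cells given 40 pM IL-6 alongside compound; SIE-controlled beta-lactamase reporter measured as 460/530 nm FRET emission ratio; % is scaled to controls: 0 for no effect and ±100 for the full control effect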); details: ME-180 SIE beta-lactamase reporter, IL-6 stimulated, 5 h
How it was run: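 Reporter line: ME-180 cervical carcinoma, SIE-beta-lactamase. Treatment: compound with 40 pM IL-6, 5 hrs, 37 C, in low-serum OPTI-MEM with 10 mM HEPES pH 7.3. Detection: 460/530 nm fluorescence.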

[5] = target: Glucocorticoid receptor (Homo sapiens) (UniProt P04150); test: GR-GFP Redistribution (AID 450;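 active = compounds whose dose series gives a full or clear partial fitted curve of increased nuclear translocation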; also: potency is read from the fitted curve at half-maximal effect); details: U2OS GR-GFP nuclear translocation, laser cytometry, 2 h
[6] = target: Glucocorticoid receptor (Homo sapiens) (UniProt P04150); test: GR-EFC Redistribution (AID 451; calls by dose curve; also: potency is read from the fitted curve at half-maximal effect); details: CHO-K1 GR-EFC translocation, beta-gal luminescence, 2 h
How it was run: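 CHO-K1 cells expressing nuclear EA and GR-ED fragments of b-gal; compounds titrated up to 46 uM final, 2 h at 37 C. GR nuclear translocation read as complemented b-gal luminescence after 1 h RT detection.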

[7] = target: Mitogen-activated protein kinase 10 (Mus musculus) (UniProt Q61831); test: JNK3 AlphaScreen Assay (AID 530; active = well fitted curve in either direction with a large enough effect, not every such curve was filed as active;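 also: kinase came from lysate of stimulated human HepG2 cells; signal reports phosphorylation of biotinylated GST-cJun 1-79 at Ser73 with 10 µM ATP; % is scaled to controls: 0 for no effect and ±100 for the full control effect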)
How it was run: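 qHTS format: compounds tested as titrations against IL-1beta/TNF-alpha-activated HepG2 lysate JNK3 with biotin-GST-cJun substrate and 10 uM ATP at room temperature. Loss of anti-phospho-cJun AlphaScreen signal indicates inhibition.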

[8] = target: 3',5'-cyclic-AMP phosphodiesterase 4B (Homo sapiens) (UniProt Q07343); test: qHTS Assay for Inhibitors of PDE-IV (AID 607; active = well fitted activation curve with a large enough effect in the main read-out, with a control signal flat, not every such curve was filed as active; also: % of control where 0% means no effect)
How it was run: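 Cell-based read-out of cAMP via a modified cyclic nucleotide-gated channel and membrane potential dye (535/590 nm) in HEK293 cells expressing PDE4 endogenously. Compounds tested up to 22.9 uM final; 100 uM RO 20-1724 reference.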

[9] = target: alpha-glucosidase (Oryza sativa, rice) (UniProt Q653V4); test: Counterscreen for Glucocerebrosidase Inhibitors: qHTS Assay for Rice alpha-Glucosidase at pH 5.0 (AID 997);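 also: 0% = full activity with enzyme and -100% = basal without enzyme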
How it was run: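 Rice alpha-glucosidase (4 nM final) with 400 uM 4-methylumbelliferyl-alpha-D-glucopyranoside in citrate buffer pH 5.0, 20 min at room temperature, stopped at pH 10; fluorescence 365/440 nm, compounds 0.7 nM–77 uM, AC50 from Hill fits.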

[10] = qHTS Assay for Lipid Storage Modulators (AID 1519; calls by dose curve); details: Drosophila S3 cells, BODIPY lipid droplet/cell ratio, laser cytometry, cells loaded with oleic acid; for activity change, negative = inhibition: at 25.7 µM (top of the series)
How it was run: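 Cells seeded at 5,000 per well were treated with compounds over a concentration series and loaded with oleic acid (400 uM, as added). Lipid droplet fluorescence (488 nm excitation, 500-530 nm channel) was read by laser-scanning cytometry and normalized to 20 uM Triacsin C.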

[11] = target: ATP-dependent 6-phosphofructokinase (Trypanosoma brucei brucei) (UniProt O15648); test: qHTS Assay to Find Inhibitors of T. brucei phosphofructokinase: hit validation (AID 492961); also: % is scaled to controls: 0 for no effect and ±100 for the full control effect
How it was run: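 Luminescence from ADP-Glo reports ADP generated as T. brucei PFK (1.25 nM) phosphorylates 0.5 mM fructose-6-phosphate using 0.1 mM ATP. Reactions ran 45 min at room temperature, pH 8.0.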

[12] = target: Ubiquitin carboxyl-terminal hydrolase 1 (Homo sapiens) (UniProt O94782); test: Inhibitors of USP1/UAF1: Pilot qHTS (AID 504865);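 also: rhodamine fluorescence freed from ubiquitin-rhodamine substrate followed over time; top concentration of the series differs between compounds; % is scaled to controls: 0 for no effect and ±100 for the full control effect; nearly all actives have a fitted effect of over 35% in size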
How it was run: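 USP1/UAF1 complex at 1 nM preincubated 15 min at room temperature with compound, then Ub-Rho substrate added at 150 nM final. Fluorescence (480/540 nm) read kinetically in 50 mM HEPES pH 7.8, 0.5 mM EDTA, 1 mM TCEP, 0.1 mg/ml BSA, 0.01% Tween-20.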

[13] = target: Luciferin 4-monooxygenase (Photinus pyralis) (UniProt P08659); test: Biochemical firefly luciferase enzyme assay for NPC (AID 624030);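 also: purified P. pyralis luciferase at 10 nM with luciferin and ATP substrate; 0% = DMSO and -100% = full luciferase inhibition by PTC124 control; nearly all actives have a fitted effect of over 70% in size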
How it was run: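 Purified P. pyralis luciferase at 10 nM in 50 mM Tris Acetate (final), luminescence read within 5 minutes of enzyme addition to compounds. Activity normalised to PTC124 versus DMSO; concentration-response curves classed by r2, magnitude and activity.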

[14] = qHTS profiling for inhibitors of Plasmodium falciparum proliferation (AID 504749);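 also: 0% = DMSO vehicle and full inhibition = artemisinin control; nearly all actives have a fitted effect of over 60% in size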; details: P. falciparum in erythrocytes, SYBR Green DNA, 72 h, at 28.7 µM (top of the series)
How it was run: (§1)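 Readout was DNA-dye fluorescence from lysed cultures, ex 485/em 535 nm. Parasitized red cells had grown 72 h with compound; data scaled between 0.29 uM artemisinin and DMSO wells and corrected using vehicle-only plates.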

AS120 = test: as above; details: P. falciparum in erythrocytes, SYBR Green DNA, 72 h; series mostly up to 28.7 µM
How it was run: as §1

CP238 = test: as above; details: P. falciparum in erythrocytes, SYBR Green DNA, 72 h; series mostly up to 12.8 µM
How it was run: as §1

CP250 = test: as above; details: P. falciparum in erythrocytes, SYBR Green DNA, 72 h; series mostly up to 12.8 µM
How it was run: as §1

CP262 = test: as above; details: P. falciparum in erythrocytes, SYBR Green DNA, 72 h; series mostly up to 12.8 µM
How it was run: as §1

CP265 = test: as above; details: P. falciparum in erythrocytes, SYBR Green DNA, 72 h; series mostly up to 12.8 µM
How it was run: as §1

FAB9 = test: as above; details: P. falciparum in erythrocytes, SYBR Green DNA, 72 h; series mostly up to 12.8 µM
How it was run: as §1

[15] = measured here: cell count channel max response
[16] = measured here: lipid channel max response

Chain of 3',5'-cyclic-AMP phosphodiesterase 4B (Homo sapiens) (Q07343 whole entry, looked up): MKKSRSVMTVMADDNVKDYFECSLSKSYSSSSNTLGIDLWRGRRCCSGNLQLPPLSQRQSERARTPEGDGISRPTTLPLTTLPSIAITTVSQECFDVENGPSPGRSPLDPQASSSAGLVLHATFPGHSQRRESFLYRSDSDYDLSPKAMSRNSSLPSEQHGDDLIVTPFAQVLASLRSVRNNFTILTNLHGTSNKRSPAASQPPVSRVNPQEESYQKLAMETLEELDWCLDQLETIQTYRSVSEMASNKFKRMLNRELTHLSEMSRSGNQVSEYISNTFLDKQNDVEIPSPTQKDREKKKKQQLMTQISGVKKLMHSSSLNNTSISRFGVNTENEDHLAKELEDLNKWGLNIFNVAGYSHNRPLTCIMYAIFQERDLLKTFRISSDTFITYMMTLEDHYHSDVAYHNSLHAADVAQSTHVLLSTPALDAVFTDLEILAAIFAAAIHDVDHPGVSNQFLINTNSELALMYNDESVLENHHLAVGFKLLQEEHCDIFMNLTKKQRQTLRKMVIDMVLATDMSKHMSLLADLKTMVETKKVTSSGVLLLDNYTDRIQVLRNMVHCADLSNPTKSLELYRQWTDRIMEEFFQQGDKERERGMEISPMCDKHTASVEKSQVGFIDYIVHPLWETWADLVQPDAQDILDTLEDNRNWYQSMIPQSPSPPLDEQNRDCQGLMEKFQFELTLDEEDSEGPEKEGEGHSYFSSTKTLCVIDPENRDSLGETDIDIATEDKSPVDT
Chain of Cytochrome P450 1A2 (Homo sapiens) (P05177 whole entry, looked up): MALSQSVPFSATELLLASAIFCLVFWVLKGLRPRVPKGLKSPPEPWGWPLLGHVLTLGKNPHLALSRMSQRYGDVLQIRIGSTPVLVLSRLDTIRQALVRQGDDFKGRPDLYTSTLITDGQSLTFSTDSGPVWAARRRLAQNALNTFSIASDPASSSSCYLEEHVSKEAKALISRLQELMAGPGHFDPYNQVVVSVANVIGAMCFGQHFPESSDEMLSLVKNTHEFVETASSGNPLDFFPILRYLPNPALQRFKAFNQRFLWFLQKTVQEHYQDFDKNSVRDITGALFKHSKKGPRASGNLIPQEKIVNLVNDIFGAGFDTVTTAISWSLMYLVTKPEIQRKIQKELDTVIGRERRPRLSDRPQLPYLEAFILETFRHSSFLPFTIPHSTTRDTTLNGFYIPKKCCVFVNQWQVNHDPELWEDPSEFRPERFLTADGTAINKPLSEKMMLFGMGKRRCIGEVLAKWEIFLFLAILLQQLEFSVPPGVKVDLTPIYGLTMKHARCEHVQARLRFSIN
Chain of Glucocorticoid receptor (Homo sapiens) (P04150 whole entry, looked up, the tested form may be a part): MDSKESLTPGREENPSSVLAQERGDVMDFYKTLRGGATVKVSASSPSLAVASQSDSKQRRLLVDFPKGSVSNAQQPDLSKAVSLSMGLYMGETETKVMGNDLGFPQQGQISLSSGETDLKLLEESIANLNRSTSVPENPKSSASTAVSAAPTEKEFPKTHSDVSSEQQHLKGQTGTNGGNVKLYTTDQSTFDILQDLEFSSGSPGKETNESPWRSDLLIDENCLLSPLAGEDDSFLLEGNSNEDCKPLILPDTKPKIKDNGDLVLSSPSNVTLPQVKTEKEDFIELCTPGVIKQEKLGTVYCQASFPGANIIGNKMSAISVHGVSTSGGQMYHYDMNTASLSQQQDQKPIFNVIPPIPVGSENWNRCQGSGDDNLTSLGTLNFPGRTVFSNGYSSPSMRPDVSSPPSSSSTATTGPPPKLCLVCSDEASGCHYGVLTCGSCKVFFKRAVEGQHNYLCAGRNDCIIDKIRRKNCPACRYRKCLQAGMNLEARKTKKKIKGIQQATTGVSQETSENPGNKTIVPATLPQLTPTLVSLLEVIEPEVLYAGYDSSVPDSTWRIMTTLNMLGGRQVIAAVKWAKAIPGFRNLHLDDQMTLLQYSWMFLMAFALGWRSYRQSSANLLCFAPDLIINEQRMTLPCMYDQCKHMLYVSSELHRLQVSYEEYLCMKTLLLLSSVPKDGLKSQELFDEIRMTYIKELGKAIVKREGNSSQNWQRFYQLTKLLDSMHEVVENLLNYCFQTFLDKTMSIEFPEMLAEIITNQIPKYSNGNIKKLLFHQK
Chain of Ubiquitin carboxyl-terminal hydrolase 1 (Homo sapiens) (O94782 whole entry, looked up): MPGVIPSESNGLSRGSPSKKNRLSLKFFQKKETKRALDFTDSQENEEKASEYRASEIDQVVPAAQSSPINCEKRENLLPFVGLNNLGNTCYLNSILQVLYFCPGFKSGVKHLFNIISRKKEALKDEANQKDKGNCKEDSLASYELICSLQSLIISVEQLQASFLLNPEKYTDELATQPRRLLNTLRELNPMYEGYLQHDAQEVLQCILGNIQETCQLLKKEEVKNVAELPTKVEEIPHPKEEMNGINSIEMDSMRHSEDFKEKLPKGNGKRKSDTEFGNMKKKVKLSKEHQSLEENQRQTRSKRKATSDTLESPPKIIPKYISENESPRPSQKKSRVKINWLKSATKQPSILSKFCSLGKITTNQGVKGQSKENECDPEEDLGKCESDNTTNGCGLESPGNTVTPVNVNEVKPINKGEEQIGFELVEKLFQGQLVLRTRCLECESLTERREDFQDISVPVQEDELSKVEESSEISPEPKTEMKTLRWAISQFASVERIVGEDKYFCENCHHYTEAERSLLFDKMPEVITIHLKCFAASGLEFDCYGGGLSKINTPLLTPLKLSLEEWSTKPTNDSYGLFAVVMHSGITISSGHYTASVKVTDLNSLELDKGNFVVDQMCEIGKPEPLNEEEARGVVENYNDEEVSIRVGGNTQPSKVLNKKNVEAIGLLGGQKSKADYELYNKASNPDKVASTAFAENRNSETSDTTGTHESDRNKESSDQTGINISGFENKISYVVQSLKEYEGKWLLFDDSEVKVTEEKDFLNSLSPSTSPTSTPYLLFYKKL
Chain of ATP-dependent 6-phosphofructokinase (Trypanosoma brucei brucei) (O15648 whole entry, looked up): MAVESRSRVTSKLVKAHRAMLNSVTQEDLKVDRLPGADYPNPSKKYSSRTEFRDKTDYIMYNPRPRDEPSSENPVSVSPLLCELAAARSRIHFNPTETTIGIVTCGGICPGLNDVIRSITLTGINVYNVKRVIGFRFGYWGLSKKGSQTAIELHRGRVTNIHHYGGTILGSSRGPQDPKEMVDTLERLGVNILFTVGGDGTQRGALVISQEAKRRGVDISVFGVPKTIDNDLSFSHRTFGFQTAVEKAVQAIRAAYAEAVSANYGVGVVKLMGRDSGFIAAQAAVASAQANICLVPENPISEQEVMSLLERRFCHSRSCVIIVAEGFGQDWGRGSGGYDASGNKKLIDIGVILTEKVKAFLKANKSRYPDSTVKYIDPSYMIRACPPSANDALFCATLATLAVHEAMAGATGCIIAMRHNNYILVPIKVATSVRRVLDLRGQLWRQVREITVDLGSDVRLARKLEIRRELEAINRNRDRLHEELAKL
Chain of Luciferin 4-monooxygenase (Photinus pyralis) (P08659 whole entry, looked up): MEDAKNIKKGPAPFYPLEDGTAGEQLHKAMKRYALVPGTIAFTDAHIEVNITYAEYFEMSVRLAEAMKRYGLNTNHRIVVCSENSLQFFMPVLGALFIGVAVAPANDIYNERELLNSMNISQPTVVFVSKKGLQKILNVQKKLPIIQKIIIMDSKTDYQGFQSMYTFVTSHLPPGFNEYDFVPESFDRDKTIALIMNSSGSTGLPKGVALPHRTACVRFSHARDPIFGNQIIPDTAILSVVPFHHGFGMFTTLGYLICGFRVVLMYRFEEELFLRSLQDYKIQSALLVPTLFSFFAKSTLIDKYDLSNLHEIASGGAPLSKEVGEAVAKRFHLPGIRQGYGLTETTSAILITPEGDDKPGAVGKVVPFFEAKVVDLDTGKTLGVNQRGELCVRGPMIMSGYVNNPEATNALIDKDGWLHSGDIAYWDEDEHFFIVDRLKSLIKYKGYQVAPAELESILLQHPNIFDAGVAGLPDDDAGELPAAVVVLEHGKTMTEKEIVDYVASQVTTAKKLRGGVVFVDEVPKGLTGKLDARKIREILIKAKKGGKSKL

CCCN(CCC)C(=O)[C@@H](CCC(=O)O)NC(=O)c1ccccc1
inactive: activity change, negative = inhibition ([1]; at 17.2 µM (top of the series)) 0.378% | activity change, negative = inhibition ([1]; at 38 µM (top of the series)) -3.39% | Potency [2] | activity change, negative = inhibition ([3]; at 17.2 µM (top of the series)) -4.73% | activity change, negative = inhibition ([3]; at 38 µM (top of the series)) -3.22% | activity, negative = inhibition ([4]; at 17.2 µM (top of the series)) -4.56% | activity, negative = inhibition ([4]; at 38 µM (top of the series)) -1.87% | Potency [5] > 46 µM and > 20.6 µM | Potency [6] > 46 µM and > 20.6 µM | Potency [7] | Potency [8] | outcome [9] | activity change, negative = inhibition [10] 0.554% | outcome [11] | Potency [12] | outcome [13] | activity, negative = inhibition ([14]; parasite line A) 5.79% | activity, negative = inhibition ([14]; parasite line B) 7.29% | Potency (AS120) | Potency (CP238) | Potency (CP250) | Potency (CP262) | Potency (CP265) | Potency (FAB9)
4.96%: max response [10, 16]
5.84%: max response [10, 15]

COc1ccc([C@H]2Sc3ccccc3N(CCN(C)C)C(=O)[C@H]2OC(C)=O)cc1
9.95%: max response [10, 16]
inactive: activity change, negative = inhibition ([1]; at 17.2 µM (top of the series)) -10.4% | activity change, negative = inhibition ([1]; at 38 µM (top of the series)) -3.25% | Potency [2] | activity change, negative = inhibition ([3]; at 17.2 µM (top of the series)) -5.79% | activity change, negative = inhibition ([3]; at 38 µM (top of the series)) -3.5% | activity, negative = inhibition ([4]; at 17.2 µM (top of the series)) -1.38% | activity, negative = inhibition ([4]; at 38 µM (top of the series)) 7.22% | Potency [5] > 46 µM and > 20.6 µM | Potency [6] > 46 µM and > 20.6 µM | Potency [8] | outcome [9] | activity change, negative = inhibition [10] -1.07% | Potency [12]
7.03%: max response [10, 15]
